Measured values taken from ChEMBL document CHEMBL3988442, “University of Dundee, Small-Polar-MMV Screening Library” (2021).
Screen size: about 48,000 compounds; about 13,000 (27%) showed an effect of 50% or more. Some of the results follow.

What follows are molecules tested on Wolbachia pipientis (assay: Anti-Wolbachia Cell-Based Screen). Conditions: 5 µM.
Format: functional
Parameters: scale not given: in the data most compounds retested in dose-response had high values

SMILES	Percent Effect [%]
O=C(CN1C(=O)CCC1=O)N1CCOCC1	-0.7877
COC1CCN(C(=O)COC(C)=O)CC(=O)N(C)c2ccccc21 (centres undefined)	102.8
CCc1nc(CN2CCOC(CN(C)c3cccnn3)C2)cs1 (centres undefined)	-6.381
COc1cc(CNC2CCc3nc(C(C)C)nn3C2)cc2c1OCO2 (centres undefined)	-4.906
Cc1cc(C)n(CC2CCCN2CCCc2nc3ccccc3o2)n1 (centres undefined)	125.1
CSc1cc(CNC(=O)CCOc2ccccc2C)ccn1	2.605
Cl.c1cnc2c(c1)cc([C@@H]1CCCO1)n2CCN1CCOCC1	92.89
CCn1ccnc1CN1CCC(Oc2cccc(F)c2)(C(=O)O)CC1	-6.452
CCOc1ccc(CC(=O)N(CCC(=O)OC)CC2CCCO2)cc1 (centres undefined)	5.007
O=C(NC1CCC1)[C@@H]1CC[C@@H]2[C@@H](CCN2CCc2ccccc2)O1.O=C(O)C(F)(F)F	-17.29
Cc1cccc(CN2C[C@@H]3CN(C(=O)c4cnccn4)C[C@@H]3C2=O)c1	-5.846
CC(=O)c1sc2nc3c(c(C(F)(F)F)c2c1N)CN(C(C)=O)CC3	-4.263
Cc1cnn(CC(=O)N2CCC3(CCC(=O)N(CC(C)O)C3)CC2)c1 (centres undefined)	-3.932
Cc1c[nH]c(CN2CC[C@@]3(O)CCN(C(=O)C4CCC4)C[C@H]3C2)n1	3.285
CC(C)C1CN(C(=O)c2ccc3nccnc3c2)CCS1 (centres undefined)	-6.684
Cc1ncc2c(n1)CCN(C(C(N)=O)c1ccccc1)C2 (centres undefined)	-10.42
c1nc2c(c(C3CCOC3)n1)CCN(Cc1ccoc1)CC2 (centres undefined)	7.2
Cc1cc(CN(C)Cc2ncc(-c3ccccc3)o2)no1	85.66
N#Cc1c(Cl)nsc1NCCCN1C(=O)COc2ccccc21	-8.12
Cc1cnc(C(=O)N2Cc3ncn(C)c3C(COCC(C)C)C2)cn1.O=C(O)C(F)(F)F (centres undefined)	101.6
CN(C)C(CNC(=O)NCCc1cccc(O)c1)c1ccco1 (centres undefined)	7.876
CCc1nnsc1C(=O)NC1CCN(c2ccccn2)CC1	-15.93
O=C(C(c1ccccc1)N1CCc2cncnc2C1)N1CCCCC1 (centres undefined)	-0.8294
COc1cc(C(=O)NCCc2cccc(C)c2)on1	-13.11

SMILES	Percent Effect [%]
COc1ccnc(N2CCN(C(=O)NCc3ccc(C)s3)CC2)n1	-6.706
O=C(CCOc1cccc(F)c1)N1CCCC(n2cncn2)C1 (centres undefined)	-0.888
Cc1ncnc2c1CCN(Cc1cccs1)CC2.O=C(O)C(F)(F)F	-21.74
COc1cccc(C(O)Cn2ncc3ncccc3c2=O)c1 (centres undefined)	-14.22
CCCC(CNc1cc(C(C)C)nc2ccnn12)N(C)C (centres undefined)	-7.916
O=C(NCc1cccnc1)c1nc2c(s1)CCCN2C(=O)C1CC1.O=C(O)C(F)(F)F	105.9
O=C(O)C(F)(F)F.O=C(O)C(F)(F)F.c1csc(CN2CCC3(CC2)CCN(CC2CC2)CC3)n1	12.33
Cc1nnsc1C(=O)NCC1CCN(c2ccccn2)CC1	1.014
C=C(C)COc1ccccc1NC(=O)N1CCCCC1CO (centres undefined)	-1.415
O=C(CC1CCN(c2cccnn2)CC1)NCCO	94.51
Cc1ccccc1SC1CCN(C(=O)[C@@H]2C[C@@H](N)CN2)CC1	-21.68
CNS(=O)(=O)c1ccc(C(=O)N2CCCC2c2cnn(C)c2)o1 (centres undefined)	-2.298
CCc1cn[nH]c1C1CCCN(C(=O)c2cc(C(C)C)on2)C1 (centres undefined)	3.205
Cc1cc(N2CCOC(C(F)(F)F)C2)nc(-c2ccccc2O)n1 (centres undefined)	0.367
CCCS(=O)(=O)c1ncc(CN2CCC(C)CC2)n1CC1CCCO1 (centres undefined)	-5.004
COC(=O)c1ccc(-c2noc(CN(CCO)Cc3cccs3)n2)cc1	109.2
CC(C)n1ccnc1CN1CCCN(C(=O)COC2CCCC2)CC1	-4.301
Cc1ccccc1CSCCn1nc2ccccn2c1=O	8.414
O=C(NCC(=O)N1CC2(CCCC2)c2c(F)cccc21)C1CC1	-3.819
CNC(=O)Cc1ccc(-n2ccnc2-c2cccc(C(=O)O)c2)cc1	-25.18
CNc1nc(C2CCCN2C(C)=O)nc2c1CN(CCO)CC2.O=CO (centres undefined)	123.3
Cc1nn(C)cc1S(=O)(=O)N[C@@H]1CCC[C@@H](n2ccnc2)[C@@H]1O	85.24
Cc1cc(C)n(CC(C)NCc2cnc3c(C)cccn23)n1 (centres undefined)	-11.8
Cc1nc(C)n(CC2CCCN2Cc2nc(N)c3ccccc3n2)n1 (centres undefined)	4.973

SMILES	Percent Effect [%]
CN(C)Cc1ccnc(C2CCCN2Cc2cc3ccccc3s2)n1 (centres undefined)	97.93
CC(C)n1ccnc1C1CCCN(c2ccnc3ccccc23)C1 (centres undefined)	-21.91
CSCC(=O)N1CCCN(c2ccccc2C)CC1	124.1
O=C(O)C1(Oc2ccccc2F)CCN(C/C=C/c2ccco2)CC1	10.04
CC(C)C(O)CCNC(=O)Nc1cc(F)ccc1-n1cccn1 (centres undefined)	-1.867
CC(C)C(=O)N1CCC12CCCN(C(=O)c1ccnnc1)C2 (centres undefined)	-3.572
Cc1noc(Cl)c1CC(=O)N1CCCC(n2cccn2)C1 (centres undefined)	-0.9782
C[C@@H](NCc1cccc(Cl)c1)c1onc(-c2ccc(F)cc2)c1C(=O)O.Cl	-9.594
CCNC(=O)[C@@H]1C[C@H](N)CN1C(=O)Cc1cc(C)ccc1C	-8.677
CCn1nnc2c1C(COCCN(C)C)CN(c1nncs1)C2 (centres undefined)	-7.006
CN(C)CCn1ccc2ccc(NC(=O)c3ccncc3F)cc21	-14.36
CCCc1cc(C(=O)N2C[C@H]3CCC[C@@]3(CO)C2)[nH]n1	14.56
CCc1ccc(O)c(C(=O)N2CCCN(CC(=O)N(CC)CC)CC2)c1	-4.449
CCCc1nc(CNc2nc(C)nc3oc(C)nc23)cs1	-12.23
COc1cc(CNCCn2cc(C)cn2)c2c(c1)CC(C)O2 (centres undefined)	-8.791
c1nc2c(c(N3CCOC(Cn4cncn4)C3)n1)CCC2 (centres undefined)	-6.426
CNC(=O)C1Cc2ccccc2CN1CCc1cccs1 (centres undefined)	15.23
CCc1nc(CC(=O)N2CCC(C(=O)N3CCCCC3)CC2)cs1	9.16
CSCCCN1CCC(c2nnc(Cn3ccnc3)n2C2CC2)CC1	14.62
N#Cc1ccc(N2CCC3(CC2)CC(OCc2cccnc2)CO3)cc1.O=C(O)C(F)(F)F (centres undefined)	6.886
O=S1(=O)CCC(c2nc(-c3cccc(Br)c3)no2)C1 (centres undefined)	-8.148
Cl.NCc1ccc(OC(F)F)cc1OC(F)F	-11.87
Cc1nn(C)c(Cl)c1C1CCCN1C(=O)c1ccnn1C (centres undefined)	108
O=C(CN1CCCC1CC(=O)c1ccccc1)NCc1ccccn1 (centres undefined)	107.5

SMILES	Percent Effect [%]
OCC1(O)CCCN(Cc2ccccc2OCCc2ccccc2)CC1 (centres undefined)	13.11
CC(C)OC(=O)[C@@H]1CCN(C(=O)c2ccccn2)[C@@H]1c1ccc(F)cc1	116.9
CCNC(=O)N1C[C@@H]2OCC(=O)N(Cc3cccnc3)[C@@H]2C1	-2.175
CCOCCN1CCN(Cc2nnc(C3CC3)o2)CC1CC (centres undefined)	2.687
CCC(=O)Nc1cc(Br)cn(C)c1=O	3.06
CC(Nc1cccc(Oc2ccc(C#N)cn2)c1)C(=O)NC1CC1 (centres undefined)	4.844
CC(C)c1noc(-c2ccc(NCc3noc(C(C)C)n3)nc2)n1	-9.684
CC(C)Cc1noc(CN(C)c2ncccn2)n1	119.3
O=C(Nc1ccccc1)C1CN(CC2CC2)CC12CCOCC2.O=C(O)C(F)(F)F (centres undefined)	-9.303
CCn1cc(C(=O)N2CCCN(c3cccnn3)CC2)c2ccccc21	-8.81
COc1c(C2CCCN2C(=O)c2cnc[nH]2)c(C)nn1C (centres undefined)	99.16
COc1ccsc1C(=O)N1CCCN(Cc2cscn2)CC1	127
CCOc1ccc(SCCNS(=O)(=O)CC)cc1	37.47
COCC(=O)N1CCN(c2cc(-n3cccc3)nc(C)n2)CC1	-19
CN1CCN(C(=O)c2cccc(CN3CCOCC3)c2)CC1	132.9
Cc1cnc(C(=O)N2CCCC(c3nccn3Cc3cscn3)C2)cn1 (centres undefined)	3.931
CN(C)[C@@H]1CN(Cc2ccccn2)C[C@H]1c1cn(C)c2ccccc12.Cl	130.6
Cc1cc(C)n(CC2CN(Cc3noc(C)n3)CCO2)n1 (centres undefined)	98.99
CO[C@H]1CCN(c2ccc(C)nn2)[C@H]1Cc1cnn(C)c1	-0.6949
Cc1cc(C)c(C#N)c(NCCSc2nncn2C)n1	98.82
Cc1cc(CN(C)C(=O)Nc2cnc3c(c2)c(C)nn3C)no1	2.843
O=C(c1ccco1)N1CCO[C@@H]2CN(c3ncc(F)cn3)CC[C@@H]2C1	-7.545
